In the supplement of paper PMC10849652:
About 7,900 targets were measured; listed, in parts, are those with a hit and a random draw of the rest. About 0.6% of all pairs of compound and target were hits. A number with no mark means an inactive call.

How the values were obtained:
Assay in all cases: log2 fold change, soluble protein after heating vs DMSO (PISA); higher = thermal stabilisation; K562 cells, 10 uM, 30 min; active = over 0.2 and 3.5 SD of the protein, either way, in both replicates (recomputed)
ZEB2 = ZEB2 (UniProt O60315)
In short: (§1)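 K562 cells at 2×10^6 cells/mL were treated for 30 min with 10 μM compound, and aliquots were heated for 3 min over 48°C-58°C before pooling. Extraction used PBS with 0.5% NP-40 at 4°C, and soluble protein was the supernatant after 21,000xg for 90 min, measured by TMTpro 16plex LC-MS/MS with channel sums equalised. Thermal stability values, relative to control samples and from duplicates, are log2 fold changes.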

ZER1 = ZER1 (UniProt Q7Z7L7)
In short: as §1

ZFAND5 = ZFAND5 (UniProt O76080)
In short: as §1

ZFAND6 = ZFAND6 (UniProt Q6FIF0)
In short: as §1

ZFP91 = ZFP91 (UniProt Q96JP5)
In short: as §1

ZFPL1 = ZFPL1 (UniProt O95159)
In short: as §1

ZMAT2 = ZMAT2 (UniProt Q96NC0)
In short: as §1

ZMYM1 = ZMYM1 (UniProt Q5SVZ6)
In short: as §1

ZMYM3 = ZMYM3 (UniProt Q14202)
In short: as §1

ZNF143 = ZNF143 (UniProt P52747)
In short: as §1

ZNF217 = ZNF217 (UniProt O75362)
In short: as §1

ZNF239 = ZNF239 (UniProt Q16600)
In short: as §1

ZNF277 = ZNF277 (UniProt Q9NRM2)
In short: as §1

ZNF511 isoform 1 = ZNF511 isoform 1 (UniProt Q8NB15)
In short: as §1

ZNF579 = ZNF579 (UniProt Q8NAF0)
In short: as §1

ZNF580 = ZNF580 (UniProt Q9UK33)
In short: as §1

ZNF609 = ZNF609 (UniProt O15014)
In short: as §1

ZNF622 = ZNF622 (UniProt Q969S3)
In short: as §1

ZRANB2 = ZRANB2 (UniProt O95218)
In short: as §1

ZNF512 = ZNF512 (UniProt Q96ME7)
In short: as §1

ZNF512, sequence (Q96ME7 whole entry, looked up): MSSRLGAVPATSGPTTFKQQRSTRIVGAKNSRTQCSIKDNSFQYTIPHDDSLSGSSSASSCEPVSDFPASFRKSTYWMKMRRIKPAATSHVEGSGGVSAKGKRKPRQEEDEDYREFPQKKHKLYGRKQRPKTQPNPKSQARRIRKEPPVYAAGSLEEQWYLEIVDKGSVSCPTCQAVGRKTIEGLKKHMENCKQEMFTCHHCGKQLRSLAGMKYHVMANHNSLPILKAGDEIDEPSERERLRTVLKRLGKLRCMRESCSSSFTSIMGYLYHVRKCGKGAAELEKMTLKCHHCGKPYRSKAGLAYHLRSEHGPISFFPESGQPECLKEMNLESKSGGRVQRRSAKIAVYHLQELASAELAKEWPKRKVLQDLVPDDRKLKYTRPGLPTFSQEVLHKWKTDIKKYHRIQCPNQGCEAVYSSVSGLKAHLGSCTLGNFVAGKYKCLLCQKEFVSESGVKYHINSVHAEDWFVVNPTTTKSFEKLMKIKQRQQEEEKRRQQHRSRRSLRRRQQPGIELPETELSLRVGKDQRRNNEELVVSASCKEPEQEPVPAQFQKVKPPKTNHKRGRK
ZEB2, sequence (O60315 whole entry, looked up): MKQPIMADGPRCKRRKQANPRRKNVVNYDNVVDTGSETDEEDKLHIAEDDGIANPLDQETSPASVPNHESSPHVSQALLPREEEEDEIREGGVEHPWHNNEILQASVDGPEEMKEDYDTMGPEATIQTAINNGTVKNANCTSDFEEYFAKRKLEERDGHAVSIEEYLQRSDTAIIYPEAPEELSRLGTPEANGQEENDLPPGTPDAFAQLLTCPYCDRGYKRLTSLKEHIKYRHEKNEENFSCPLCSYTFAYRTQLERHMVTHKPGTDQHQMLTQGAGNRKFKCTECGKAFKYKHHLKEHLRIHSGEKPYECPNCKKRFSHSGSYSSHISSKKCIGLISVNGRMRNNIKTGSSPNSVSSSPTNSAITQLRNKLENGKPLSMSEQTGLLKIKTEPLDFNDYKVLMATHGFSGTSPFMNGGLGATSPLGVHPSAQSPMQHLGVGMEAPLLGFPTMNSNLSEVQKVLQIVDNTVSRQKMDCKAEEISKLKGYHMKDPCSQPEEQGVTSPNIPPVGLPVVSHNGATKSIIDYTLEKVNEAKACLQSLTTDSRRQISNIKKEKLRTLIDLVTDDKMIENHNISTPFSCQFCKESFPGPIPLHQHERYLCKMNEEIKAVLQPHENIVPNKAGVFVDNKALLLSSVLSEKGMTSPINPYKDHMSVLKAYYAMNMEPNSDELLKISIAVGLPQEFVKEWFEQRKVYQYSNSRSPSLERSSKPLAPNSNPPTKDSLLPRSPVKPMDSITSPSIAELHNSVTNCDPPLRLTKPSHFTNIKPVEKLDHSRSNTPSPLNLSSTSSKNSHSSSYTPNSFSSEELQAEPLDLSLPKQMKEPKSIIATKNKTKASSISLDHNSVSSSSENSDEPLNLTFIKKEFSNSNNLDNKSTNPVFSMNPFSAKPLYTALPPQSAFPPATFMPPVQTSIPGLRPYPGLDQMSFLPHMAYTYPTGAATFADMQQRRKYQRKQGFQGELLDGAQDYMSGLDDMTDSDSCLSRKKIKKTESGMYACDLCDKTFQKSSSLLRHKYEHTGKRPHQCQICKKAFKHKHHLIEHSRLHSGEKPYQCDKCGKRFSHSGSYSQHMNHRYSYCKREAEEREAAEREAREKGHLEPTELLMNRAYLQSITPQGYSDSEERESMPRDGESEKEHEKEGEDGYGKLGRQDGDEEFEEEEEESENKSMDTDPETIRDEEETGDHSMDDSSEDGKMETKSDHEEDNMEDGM
ZFAND5, sequence (O76080 whole entry, looked up): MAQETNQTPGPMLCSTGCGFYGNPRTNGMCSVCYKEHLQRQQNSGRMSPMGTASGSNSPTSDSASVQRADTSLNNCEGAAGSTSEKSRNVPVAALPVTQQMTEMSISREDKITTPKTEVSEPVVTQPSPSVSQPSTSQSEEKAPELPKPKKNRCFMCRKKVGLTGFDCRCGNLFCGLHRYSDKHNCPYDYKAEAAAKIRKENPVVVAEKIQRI
ZNF277, sequence (Q9NRM2 whole entry, looked up): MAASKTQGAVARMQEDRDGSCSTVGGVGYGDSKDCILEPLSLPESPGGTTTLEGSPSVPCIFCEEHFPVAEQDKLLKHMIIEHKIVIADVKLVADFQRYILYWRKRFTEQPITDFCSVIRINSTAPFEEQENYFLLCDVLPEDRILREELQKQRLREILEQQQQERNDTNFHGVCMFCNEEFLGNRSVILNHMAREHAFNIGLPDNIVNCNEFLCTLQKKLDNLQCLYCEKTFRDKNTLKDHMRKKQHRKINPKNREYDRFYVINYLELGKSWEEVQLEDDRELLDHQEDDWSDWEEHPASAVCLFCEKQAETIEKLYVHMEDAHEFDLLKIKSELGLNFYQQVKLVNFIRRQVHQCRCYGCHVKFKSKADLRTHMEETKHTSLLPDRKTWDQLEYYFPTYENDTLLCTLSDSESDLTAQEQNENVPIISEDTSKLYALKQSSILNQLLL
ZNF622, sequence (Q969S3 whole entry, looked up): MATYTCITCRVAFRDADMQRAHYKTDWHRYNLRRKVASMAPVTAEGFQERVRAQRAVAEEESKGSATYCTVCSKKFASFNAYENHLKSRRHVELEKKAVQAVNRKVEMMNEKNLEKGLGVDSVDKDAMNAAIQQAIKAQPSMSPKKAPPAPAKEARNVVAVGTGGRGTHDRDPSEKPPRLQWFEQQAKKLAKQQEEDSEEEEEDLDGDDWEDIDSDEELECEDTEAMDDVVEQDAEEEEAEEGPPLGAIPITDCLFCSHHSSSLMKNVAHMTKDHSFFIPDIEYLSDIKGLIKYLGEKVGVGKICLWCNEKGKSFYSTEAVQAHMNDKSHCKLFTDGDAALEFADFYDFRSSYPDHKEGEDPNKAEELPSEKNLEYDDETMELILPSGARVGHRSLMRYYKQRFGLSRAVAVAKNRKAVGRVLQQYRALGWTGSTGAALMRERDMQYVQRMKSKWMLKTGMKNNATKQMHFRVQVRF
ZFPL1, sequence (O95159 whole entry, looked up): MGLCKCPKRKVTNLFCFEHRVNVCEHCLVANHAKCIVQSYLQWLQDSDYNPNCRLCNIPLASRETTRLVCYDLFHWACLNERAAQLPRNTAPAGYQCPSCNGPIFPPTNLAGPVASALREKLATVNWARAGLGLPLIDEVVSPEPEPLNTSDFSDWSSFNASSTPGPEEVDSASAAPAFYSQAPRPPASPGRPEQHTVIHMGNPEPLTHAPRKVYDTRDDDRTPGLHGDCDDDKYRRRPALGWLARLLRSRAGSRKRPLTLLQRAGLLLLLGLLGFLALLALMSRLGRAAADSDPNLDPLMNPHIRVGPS
ZNF143, sequence (P52747 whole entry, looked up): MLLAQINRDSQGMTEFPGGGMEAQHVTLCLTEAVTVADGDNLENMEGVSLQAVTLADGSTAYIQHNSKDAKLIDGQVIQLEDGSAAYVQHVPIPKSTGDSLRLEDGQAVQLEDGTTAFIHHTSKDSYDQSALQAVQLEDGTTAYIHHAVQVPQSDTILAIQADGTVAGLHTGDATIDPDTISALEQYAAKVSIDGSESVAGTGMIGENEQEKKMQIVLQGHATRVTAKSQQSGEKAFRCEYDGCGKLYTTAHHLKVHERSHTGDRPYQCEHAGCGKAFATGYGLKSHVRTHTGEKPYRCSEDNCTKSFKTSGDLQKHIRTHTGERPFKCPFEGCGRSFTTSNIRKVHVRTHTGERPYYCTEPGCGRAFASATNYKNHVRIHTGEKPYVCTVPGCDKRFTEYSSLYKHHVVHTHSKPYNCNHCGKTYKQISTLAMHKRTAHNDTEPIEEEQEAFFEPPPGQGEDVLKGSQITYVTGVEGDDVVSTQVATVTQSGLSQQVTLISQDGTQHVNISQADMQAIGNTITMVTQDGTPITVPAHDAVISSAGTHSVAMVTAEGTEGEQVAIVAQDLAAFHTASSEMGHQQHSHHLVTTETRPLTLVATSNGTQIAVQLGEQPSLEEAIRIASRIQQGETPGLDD
ZER1, sequence (Q7Z7L7 whole entry, looked up): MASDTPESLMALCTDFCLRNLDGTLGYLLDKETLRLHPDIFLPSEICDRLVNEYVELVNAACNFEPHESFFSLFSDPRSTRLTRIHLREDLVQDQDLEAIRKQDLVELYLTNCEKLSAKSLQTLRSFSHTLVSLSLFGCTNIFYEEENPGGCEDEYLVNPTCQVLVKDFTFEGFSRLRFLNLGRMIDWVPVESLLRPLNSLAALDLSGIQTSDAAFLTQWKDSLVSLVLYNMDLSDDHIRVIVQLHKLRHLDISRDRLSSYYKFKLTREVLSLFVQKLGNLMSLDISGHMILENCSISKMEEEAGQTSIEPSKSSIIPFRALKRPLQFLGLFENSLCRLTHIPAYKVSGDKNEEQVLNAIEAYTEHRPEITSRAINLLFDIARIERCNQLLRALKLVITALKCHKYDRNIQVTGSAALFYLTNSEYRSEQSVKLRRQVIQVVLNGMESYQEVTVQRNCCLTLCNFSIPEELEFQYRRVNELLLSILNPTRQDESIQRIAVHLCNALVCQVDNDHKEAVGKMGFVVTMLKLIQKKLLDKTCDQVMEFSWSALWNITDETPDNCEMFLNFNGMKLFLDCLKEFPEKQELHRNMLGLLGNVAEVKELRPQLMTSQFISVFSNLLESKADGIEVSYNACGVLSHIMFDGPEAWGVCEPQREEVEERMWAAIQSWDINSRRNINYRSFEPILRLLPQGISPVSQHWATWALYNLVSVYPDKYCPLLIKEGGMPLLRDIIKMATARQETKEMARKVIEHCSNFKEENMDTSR
ZFAND6, sequence (Q6FIF0 whole entry, looked up): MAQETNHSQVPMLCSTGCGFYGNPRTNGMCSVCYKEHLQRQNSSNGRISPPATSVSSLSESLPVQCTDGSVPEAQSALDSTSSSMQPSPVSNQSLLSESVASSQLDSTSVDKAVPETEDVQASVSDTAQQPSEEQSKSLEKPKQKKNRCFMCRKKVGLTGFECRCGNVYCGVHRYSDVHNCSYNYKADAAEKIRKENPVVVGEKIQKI

Row | Structure (SMILES) | log2 fold change (ZEB2) | log2 fold change (ZER1) | log2 fold change (ZFAND5) | log2 fold change (ZFAND6) | log2 fold change (ZFP91) | log2 fold change (ZFPL1) | log2 fold change (ZMAT2) | log2 fold change (ZMYM1) | log2 fold change (ZMYM3) | log2 fold change (ZNF143) | log2 fold change (ZNF217) | log2 fold change (ZNF239) | log2 fold change (ZNF277) | log2 fold change (ZNF511 isoform 1) | log2 fold change (ZNF579) | log2 fold change (ZNF580) | log2 fold change (ZNF609) | log2 fold change (ZNF622) | log2 fold change (ZRANB2) | log2 fold change (ZNF512)
1 | COc1cc2nc(-c3cc(F)ccc3O)nc(N[C@@H]3CNC[C@H]3C(C)(C)O)c2cc1OC | -0.018 | 0.048 | 0 | 0.017 | -0.095 | 0.099 | -0.028 | 0.004 | -0.045 | -0.19 | -0.026 | 0.024 | 0.268 | -0.013 | 0.042 | 0.093 | 0.205 | 0.028 | -0.006 | –
2 | FC(F)(F)c1ccc(/C=C/c2nc(COc3ccc(CCCCn4ccnn4)cc3)co2)cc1 [mubritinib] | -0.114 | 0.044 | 0.099 | 0.017 | -0.076 | -0.007 | 0.049 | -0.081 | -0.072 | 0.094 | 0.08 | -0.483 | 0.192 | -0.06 | 0.031 | – | 0.019 | 0.004 | -0.02 | -0.122
3 | CN1CCc2c(c3ccccc3n2Cc2ccc(C(=O)NO)cc2)C1 [Tubastatin A] | 0.181 | 0.048 | 0.285 (active) | 0.144 | 0.077 | -0.025 | 0.057 | 0.071 | -0.028 | -0.031 | -0.086 | 0.091 | 0.275 | -0.089 | 0.095 | -0.08 | -0.126 | 0.018 | -0.032 | –
4 | CS(=O)(=O)CCNCc1ccc(-c2ccc3ncnc(Nc4ccc(OCc5cccc(F)c5)c(Cl)c4)c3c2)o1 [lapatinib] | 0.019 | -0.057 | 0.038 | -0.106 | 0.173 | -0.035 | 0.016 | 0.082 | 0.007 | -0.011 | 0.018 | -0.095 | 0 | -0.085 | 0.05 | -0.025 | 0.09 | 0 | 0.018 | –
5 | Cn1cncc1[C@@](N)(c1ccc(Cl)cc1)c1ccc2c(c1)c(-c1cccc(Cl)c1)cc(=O)n2C [tipifarnib] | 0.045 | 0.111 | 0.031 | -0.09 | 0.149 | 0.008 | -0.058 | 0.01 | 0.027 | 0.037 | -0.152 | 0.178 | 0.044 | 0.062 | 0 | -0.204 | 0 | -0.048 | -0.001 | –
6 | Fc1ccc(Cl)cc1-c1nc(Nc2ccncc2)c2nccnc2n1 | -0.099 | -0.022 | 0.003 | -0.05 | 0.007 | 0.101 | 0.018 | -0.057 | -0.012 | -0.058 | 0.168 | -0.333 | -0.765 (active) | -0.03 | -0.002 | – | -0.302 | 0.038 | 0.041 | 0.086
7 | Cc1ncc(-c2ccnc(Nc3ccc(S(C)(=O)=O)cc3)n2)n1C(C)C | -0.05 | 0.058 | -0.099 | -0.031 | -0.035 | -0.01 | -0.027 | -0.033 | -0.009 | 0.074 | -0.046 | 0.275 | 0.017 | 0.015 | -0.054 | – | -0.102 | 0.013 | -0.027 | -0.072
8 | CC(C)(O)CC(=O)NCCn1ccc2ncnc(Nc3ccc(Oc4cccc(C(F)(F)F)c4)c(Cl)c3)c21 | 0.034 | -0.104 | -0.019 | 0.015 | 0.065 | 0.04 | -0.016 | -0.01 | 0.084 | 0.028 | -0.122 | 0.086 | -0.002 | 0.1 | -0.018 | – | 0.101 | -0.078 | -0.012 | -0.018
9 | CC[C@@H]1C(=O)N(C)c2cnc(Nc3ccc(C(=O)N[C@H]4CC[C@H](N5CCN(CC6CC6)CC5)CC4)cc3OC)nc2N1C(C)C [volasertib] | 0.001 | 0.009 | 0.215 | 0.09 | 0.016 | -0.088 | 0.036 | -0.118 | -0.077 | -0.289 (active) | -0.007 | 0.084 | -0.017 | 0.007 | 0.098 | 0.025 | -0.328 | 0.138 | 0.1 | –
10 | CCCS(=O)(=O)Nc1ccc(F)c(C(=O)c2c[nH]c3ncc(Cl)cc23)c1F | 0.123 | -0.001 | -0.058 | 0.002 | -0.041 | 0.006 | -0.008 | -0.006 | 0.016 | 0.063 | 0.688 (active) | -0.02 | 0.028 | 0.014 | -0.085 | 0.069 | 0.036 | 0.023 | -0.02 | –
11 | C[C@@H]1COCCN1c1cc(C2(S(C)(=O)=O)CC2)nc(-c2cccc3[nH]ccc23)n1 | 0.001 | 0.107 | 0.041 | 0.127 | -0.124 | -0.056 | -0.022 | 0.029 | -0.058 | -0.018 | -0.099 | -0.065 | -0.566 | 0.105 | -0.114 | – | -0.064 | 0.067 | 0.001 | 0.007
12 | CCCCN(Cc1ccc(C(=O)NO)cc1)C(=O)Nc1ccccc1 [Nexturastat A] | 0.047 | 0.012 | 0.371 (active) | 0.027 | 0.079 | -0.064 | -0.011 | 0.059 | 0.07 | 0.19 | 0.006 | 0.441 | 0.276 | -0.074 | 0.004 | – | 0.475 (active) | -0.086 | -0.057 | -0.038
13 | NC1(Cc2ccc(Cl)cc2)CCN(c2ncnc3[nH]ccc23)CC1 | -0.149 | 0.043 | 0.119 | 0.038 | -0.042 | 0.071 | 0.058 | 0.052 | 0.117 | 0.085 | 0.197 | 0.117 | -0.319 | 0.079 | -0.064 | 0.183 | -0.115 | -0.263 (active) | 0.014 | –
14 | NC1(c2ccc(-c3nc4ccn5c(=O)[nH]nc5c4cc3-c3ccccc3)cc2)CCC1 | -0.127 | 0 | 0.019 | 0.056 | 0.144 | 0.058 | 0.043 | 0.215 | -0.036 | -0.023 | -0.045 | -0.253 | 0.107 | -0.039 | -0.061 | – | 0.018 | -0.019 | 0.046 | 0.151
15 | COC(=O)[C@H](CCSC)NC(=O)c1ccc(NC[C@@H](N)CS)cc1-c1ccccc1 | -0.382 | 0.035 | 0.1 | 0.061 | 0.064 | -0.007 | 0.019 | 0.026 | 0.035 | 0.013 | -0.067 | 0.002 | -0.047 | -0.201 | -0.012 | -0.082 | 0.019 | 0.005 | 0.05 | –
